Results as given in PubChem BioAssay (EPA / NIEHS).
Records with an inconclusive call do not appear. Active and inactive are the calls of the source. How the source made its calls, unless noted: active means hit-call score of the fitted dose curve at least 0.9, where 1 is the maximum; inactive means score below 0.9.

What was measured:
[1] = CCTE_Shafer_MEA_dev_per_network_spike_spike_number_mean: CCTE's Neural Network Formation Assay for Mean Number of Spikes in a Network Spike, Shafer Lab (AID 2284053)
Method in brief: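 Rat cortical primary cultures on 48-well MEA; compound from day 0, re-dosed with full media change DIV 5, 9. Recorded DIV 5, 7, 9, 12; spikes in 0.05 s window at network-spike peak ÷ total network spikes; AUC; loss vs DMSO.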

[2] = CCTE_Shafer_MEA_dev_per_network_spike_spike_percent: CCTE's Neural Network Formation Assay for Percent of Spikes in a Network Spike, Shafer Lab (AID 2284054)
Method in brief: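 Metric: fraction of spikes falling in a 0.05 s window at network-spike peaks. Recordings were made on days 5, 7, 9 and 12 and collapsed by trapezoidal AUC. Cultures were rat cortical neurons on MEA plates, dosed continuously from plating, re-dosed at media changes.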

[3] = UKN5_HCS_SBAD2_cell_viability: Viability Assessment in the University of Konstanz (UKN) Leist Lab Neurite Outgrowth Assay in human iPSC-derived immature Dorsal Root Ganglia Neurons (UKN5) (AID 2284056)
Method in brief: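 iPSC-derived immature peripheral neurons (SBAD2) seeded on Matrigel with CHIR99021, SU5402 and DAPT, dosed 1 h later for 24 h. Viability from Hoechst H-33342 and calcein-AM live staining, high-content imaging; bidirectional fit versus DMSO.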

[4] = CCTE_Shafer_MEA_dev_LDH: CCTE's Lactate Dehydrogenase Assay for Cytotoxicity in the Neural Network Formation Assay, Shafer Lab (AID 2284068; active means hit-call score of the fitted dose curve at least 0.9, where 1 is the maximum;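 further: exposure for twelve days from plating with re-dosing on DIV 5 and 9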)
Method in brief: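 Rat cortical primary neurons, MEA culture; dosing day 0–12, full medium plus compound exchange DIV 5, 9. Read-out: LDH enzyme activity, spectrophotometric. DMSO = negative control/baseline; signal loss → cytotoxicity.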

[5] = CCTE_Shafer_MEA_acute_AB: CCTE's Alamar Blue Assay for Cytotoxicity in the Neural Acute Assay, Shafer Lab (AID 2284069; active means hit-call score of the fitted dose curve at least 0.9, where 1 is the maximum;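 further: active compounds lower the viability signal compared with DMSO wells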)
Method in brief: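 Read-out: resazurin fluorescence (ex 544, em 590 nm) after CTB reagent at 1:6 dilution in fresh media. Cells: primary rat cortical neuron networks, DIV 13 or 15, chemically exposed on MEA plates; DMSO as negative control/baseline.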

[6] = UKN5_HCS_SBAD2_neurite_outgrowth: University of Konstanz (UKN) Leist Lab Neurite Outgrowth Assay in human iPSC-derived immature Dorsal Root Ganglia Neurons (UKN5) (AID 2284070); conditions: actives raise or lower the signal
Method in brief: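 Neurite outgrowth is quantified as calcein-AM-labelled neurite area in human iPSC-derived peripheral neurons treated for 24 h, starting 1 h after plating in medium with CHIR99021 (1.5 uM), SU5402 (5 uM) and DAPT (5 uM).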

[7] = CCTE_Shafer_MEA_acute_LDH: CCTE's Lactate Dehydrogenase Assay for Cytotoxicity in the Neural Acute Assay, Shafer Lab (AID 2284086; active means hit-call score of the fitted dose curve at least 0.9, where 1 is the maximum;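 further: active means LDH release rises above DMSO vehicle level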)
Method in brief: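 Cytotoxicity readout: spectrophotometric LDH activity in supernatant of rat primary cortical neurons, post-plating day 13 or 15, sampled after 40 min compound exposure; signal gain relative to DMSO baseline.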

[8] = CCTE_Shafer_MEA_dev_mutual_information_norm: CCTE's Neural Network Formation Assay for Mutual Information Normalization, Shafer Lab (AID 2284091)
Method in brief: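 Shared information across electrodes, tracked on days 5, 7, 9 and 12 of network development and collapsed as trapezoidal area under the curve. Rat cortical cultures were treated continuously from plating, with treatment renewed at feeds on DIV 5 and 9; DMSO baseline, negative-direction fit.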

[9] = CCTE_Shafer_MEA_dev_correlation_coefficient_mean: CCTE's Neural Network Formation Assay for Mean Correlation Coefficient, Shafer Lab (AID 2284093)
Method in brief: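 Rat cortical cultures, 1.5 x 10^5 cells/well, dosed from day 0 for 12 days. Spontaneous spikes recorded DIV 5/7/9/12; electrode-pair correlation coefficients averaged, AUC taken. Fit in loss direction vs DMSO.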

[10] = UKN2_HCS_IMR90_neural_migration: University of Konstanz (UKN) Leist Lab Neural Crest Cell Migration Assay in human induced IMR90 Pluripotent Stem Cells (UKN2) (AID 2284204); conditions: actives raise or lower the signal
Method in brief: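 High-content imaging of calcein-AM and Hoechst stained cells quantifies migration into a stopper-defined gap after 24 h compound exposure. Neural crest cells from IMR90 iPSC migrated 24 h in EGF/FGF N2-S medium before dosing; DMSO baseline.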

[11] = UKN4_HCS_LUHMES_neurite_outgrowth: University of Konstanz (UKN) Leist Lab Neurite Outgrowth Assay in human LUHMES cells (UKN4) (AID 2284206); conditions: actives raise or lower the signal
Method in brief: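 Neurite area in dopaminergic-model LUHMES neurons is measured by high-content imaging of calcein-AM after 24 h treatment starting shortly after day-2 replating; Hoechst staining tracks viability.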

[12] = IUF_NPC1b_proliferation_BrdU_72hr: Leibniz Research Institute for Environmental Medicine (IUF) 72-hour Neural Progenitor Cell Bromodeoxyuridine (BrdU) Proliferation Assay (NPC1b) (AID 2284207)
Method in brief: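 Human fetal cortex-derived (GW 16-19) neural progenitor spheres, 0.25-0.35 mm, one per well in EGF/FGF proliferation medium, exposed to compound for 72 h at 37C, pH 7.2-7.6. BrdU incorporation over the final 16 h read by luminescence ELISA, relative to DMSO.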

[13] = IUF_NPC1a_proliferation_area_72hr: Leibniz Research Institute for Environmental Medicine (IUF) 72-hour Neural Progenitor Cell Proliferation Area Assay (NPC1a) (AID 2284208)
Method in brief: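 Single 0.25–0.35 mm human fetal neural progenitor spheres in proliferation medium with EGF and FGF, exposed 72 h from plating without renewal at 37C, pH 7.2-7.6. Sphere area growth measured by automated phase-contrast imaging, relative to DMSO.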

[14] = IUF_NPC1_viability_72hr: Viability Assessment at 72 hours in the Leibniz Research Institute for Environmental Medicine (IUF) Neural Progenitor Cell Proliferation Assay (NPC1) (AID 2284209)
Method in brief: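 Three-day continuous exposure of human neural progenitor spheres under EGF/FGF-driven proliferation; cell viability scored by alamar blue signal versus DMSO.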

[15] = UKN4_HCS_LUHMES_cell_viability: Viability Assessment in the University of Konstanz (UKN) Leist Lab Neurite Outgrowth Assay in human LUHMES cells (UKN4) (AID 2284232)
Method in brief: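 Measured in replated, 2-day-differentiated LUHMES cells treated 24 h; stained 30 min with H-33342 and calcein-AM before high-content imaging.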

[16] = UKN2_HCS_IMR90_cell_viability: Viability Assessment in the University of Konstanz (UKN) Leist Lab Neural Crest Cell Migration Assay in human induced IMR90 Pluripotent Stem Cells (UKN2) (AID 2284233);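 further: cells exposed to compound for 24 h after a 24 h migration phase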
Method in brief: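 After calcein-AM/Hoechst staining, viability is quantified by high-content fluorescence imaging, relative to DMSO, in iPSC (IMR90)-derived neural crest cells. Exposure lasts 24 h, starting after a 24 h migration period on PLO/laminin/fibronectin coating.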

[17] = IUF_NPC2a_radial_glia_migration_120hr: Leibniz Research Institute for Environmental Medicine (IUF) 120-hour Neural Progenitor Cell Migration Assay for Radial Glia Migration (NPC2a) (AID 2284298)
Method in brief: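 Human fetal-cortex neural progenitor spheres (0.3 mm) plated on poly-D-lysine/laminin in N2 differentiation medium, exposed 120 h at 37C with half-medium renewal at day 3. Radial glia migration distance (um) measured from Hoechst-stained nuclei images; DMSO baseline.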

[18] = IUF_NPC2a_radial_glia_migration_72hr: Leibniz Research Institute for Environmental Medicine (IUF) 72-hour Neural Progenitor Cell Migration Assay for Radial Glia Migration (NPC2a) (AID 2284299)
Method in brief: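 Spheres of human primary neural progenitors migrate on poly-D-lysine/laminin under compound exposure at 37C, 5% CO2. The 72 h radial glia migration distance comes from brightfield images, measured manually.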

[19] = IUF_NPC3_neuronal_differentiation_120hr: Leibniz Research Institute for Environmental Medicine (IUF) 120-hour Neuronal Differentiation Assay (NPC3) (AID 2284301)
Method in brief: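 Value is percent TUBB3-positive neurons among Hoechst-stained nuclei in the migration area, scored by trained CNN after 120 h differentiation. Primary hNPC spheres on poly-D-lysine/laminin, N2 medium, continuous dosing from day 0, half-refeed day 3; DMSO reference.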

[20] = IUF_NPC4_neurite_length_120hr: Leibniz Research Institute for Environmental Medicine (IUF) 120-hour Neuronal Morphology Assay for Neurite Length (NPC4) (AID 2284302)
Method in brief: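 Neurite length, the mean in um across TUBB3-stained neurons, is derived by skeletonization of high-content images after 120 h differentiation. Compound exposure, 7 concentrations plus solvent control, ran from plating of hNPC spheres on poly-D-lysine/laminin, with medium half-replaced on day 3.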

[21] = IUF_NPC4_neurite_area_120hr: Leibniz Research Institute for Environmental Medicine (IUF) 120-hour Neuronal Morphology Assay for Neurite Area (NPC4) (AID 2284305; active means hit-call score of the fitted dose curve at least 0.9, where 1 is the maximum)
Method in brief: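 Neurite area (pixels, nuclei excluded) of TUBB3-positive neurons from hNPC spheres differentiating 5 days under continuous exposure at 37 C, 5% CO2. High-content imaging; loss of signal versus DMSO control across 7 concentrations.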

[22] = IUF_NPC2-5_cytotoxicity_120hr: Cytotoxicity Assessment at 120 hours in the Leibniz Research Institute for Environmental Medicine (IUF) Neural Progenitor Cell Migration and Differentiation Assay (NPC2-5) (AID 2284307; active means hit-call score of the fitted dose curve at least 0.9, where 1 is the maximum)
Method in brief: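 Human fetal (GW 16-19) neural progenitor spheres (0.3 mm) plated on poly-D-lysine/laminin in N2 differentiation medium, exposed 120 h with half-medium renewal at day 3; 7 concentrations plus solvent control, DMSO ≤0.1%. LDH release in supernatant read by resorufin fluorescence.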

[23] = IUF_NPC2-5_cell_number_120hr: Cell Number Assessment at 120 hours in the Leibniz Research Institute for Environmental Medicine (IUF) Neural Progenitor Cell Migration and Differentiation Assay (NPC2-5) (AID 2284308);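 further: count of Hoechst-stained nuclei in migration zone around plated human neural progenitor spheres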
Method in brief: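 Human fetal neural progenitor spheres (0.3 mm) plated on poly-D-lysine/laminin in N2 differentiation medium, exposed five days across 7 concentrations with half-medium refresh at day 3. Hoechst-positive nuclei counted in migration area at 120 h, relative to DMSO.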

[24] = IUF_NPC2-5_viability_120hr: Viability Assessment at 120 hours in the Leibniz Research Institute for Environmental Medicine (IUF) Neural Progenitor Cell Migration and Differentiation Assay (NPC2-5) (AID 2284312)
Method in brief: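 Alamar blue resorufin fluorescence read after 5 days of differentiation, with compound present from day 0 and replenished at day 3. Primary hNPC spheres on laminin-coated plates, 37C; seven concentrations plus solvent control, fitted against DMSO.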

[25] = IUF_NPC1_cytotoxicity_72hr: Cytotoxicity Assessment at 72 hours in the Leibniz Research Institute for Environmental Medicine (IUF) Neural Progenitor Cell Proliferation Assay (NPC1) (AID 2284332; active means hit-call score of the fitted dose curve at least 0.9, where 1 is the maximum;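 further: rising LDH signal means more cytotoxicity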)
Method in brief: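 Readout is fluorescence from LDH-dependent resazurin conversion, sampled from culture medium after compound contact lasting 72 h. Each well holds one 0.25-0.35 mm human progenitor sphere kept at 37C, 5% CO2 with EGF and FGF.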

Measured: outcome

CP(=O)(O)CCC(N)C(=O)O (stereo not given)
inactive: all assays above
